L3MBTL1 inh: L3MBTL1 (human) inhibition. Q9Y468. AlphaScreen L3MBTL1–H3K9me1 peptide binding. Potency, µM (top dose mostly 57.1 µM), usual class: inhibitors. hit rate 0.66% among 230,000. AID 485360; further: nearly all actives have a fitted effect of over 60% in size
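AlphaScreen assay: L3MBTL1 (50 nM final) was preincubated 30 min at room temperature with biotinylated H3(1-15)K9me1 peptide (75 nM final), then 30 min with library compounds; streptavidin donor and nickel chelate acceptor beads (10 ug/mL final) added, 30 min dark.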
JMJD2A Tudor: blocks the human JMJD2A Tudor domain; O75164; AlphaScreen JMJD2A-Tudor / H3K4me3 peptide binding; Potency, µM (highest dose often 114 µM), most hits filed as inhibitors; hit rate 4.4% among 390,000; further: nearly all actives have a fitted effect of over 50% in size
HP1b binding inh: inhibitors of HP1-beta chromodomain binding to methylated histone tails; AlphaScreen HP1-beta / biotin-H3K9me3 peptide binding; P83916; hit rate 0.56% among 390,000; AID 540317; Potency, µM (doses to about 114 µM), most hits filed as inhibitors; further: nearly all actives have a fitted effect of over 70% in size
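AlphaScreen: HP1-beta (50 nM) preformed 30 min with biotin-H3(1-18)K9me3 peptide (50 nM) in PBS pH 7.4, 0.01% Tween-20. Compound added for 30 min at RT, then streptavidin donor/nickel chelate acceptor beads (10 ug/mL) for 30 min.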
G9a inh: blocks human histone lysine methyltransferase G9a | Potency, µM (highest dose often 102 µM), usual class: inhibitors | G9a H3K9 monomethylation, AlphaScreen, 2 h | hit rate 8.8% among 350,000 | Q96KQ7; further: nearly all actives have a fitted effect of over 75% in size
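AlphaScreen detection with an anti-monomethyl H3K9 antibody quantified product after a 2 h room-temperature reaction containing 500 nM biotinylated H3K9 peptide, 20 µM SAM and 20 nM enzyme, which had been preincubated 15 min with compound.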
BAZ2B inh: BAZ2B (human) inhibition; Potency, µM (titrated, usually from 114 µM), usual class: inhibitors; Q9UIF8; AID 504333; AlphaScreen BAZ2B-H3K14Ac peptide displacement; hit rate 4.4% among 360,000; further: nearly all actives have a fitted effect of over 60% in size
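Protein-peptide AlphaScreen: BAZ2B 50 nM, b-H3K14Ac 50 nM, 1x PBS pH 7.4 + 0.01% Tween-20. Preincubation 30 min RT; cpd 30 min RT (top 110 uM); beads 20 min RT, light-protected.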
Sfp inh: Sfp phosphopantetheinyl transferase inhibition | Potency, µM, hits mostly inhibitors | hit rate 3.5% among 310,000 | Q9F4F7 | AID 1490 | Biochemical Sfp PPTase activity, qHTS;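 further: the enzyme is Sfp with the accession as filed and its product quenches rhodamine fluorescence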
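Fluorescence-quenching assay: 15 nM Sfp-PPTase preincubated 15 min at room temperature with compound, then 5 uM rhodamine-CoA and 12.5 uM BHQ-2-labelled YbbR peptide added. Fluorescence (ex 525/em 598 nm) read at start and after 30 min; difference gives rate.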
A number is an active result; i = inactive; ? = inconclusive; nt = no result given; [ ] = another dose, or the depositor's remark. An excerpt weighted towards active compounds, which were near 12% of everything screened. The call rests on the fitted dose curve; in most records, active means well fitted curve in the direction sought with a large enough effect; inconclusive means small, poorly fitted or top-dose-only effect, or another doubt; inactive means no such curve, though single readings can be large; an effect the other way counts as inactive or inconclusive.

SMILES	L3MBTL1 inh	JMJD2A Tudor	HP1b binding inh	G9a inh	BAZ2B inh	Sfp inh
O=C(Cc1ccccc1)NCC(=O)N/N=C/c1ccc([N+](=O)[O-])s1	nt	i	i	i	i	i
COCCCN1C(=O)c2ccc(C(=O)N3CCN(c4ccc(OC)cc4)CC3)cc2C1=O	nt	i	i	i	i	i
CCOc1ccccc1-n1c(=S)sc2c(=O)n(-c3ccccc3)c(=S)[nH]c21	nt	79µM	i	i	i	i
O=C(/C(Br)=C/Nc1cc(Cl)ccc1Cl)C(F)(F)F	i	?	i	10µM	?	i
Oc1ccccc1C=NCc1ccccc1	nt	nt	nt	i[12.7 µM]	nt	i
Cc1c(Cl)cccc1NC(=O)Cn1c(=O)n(Cc2ccco2)c(=O)c2sc3ccccc3c21	nt	i	i	i	i	nt
O=C(CSc1cn(CC(=O)N2CCCC2)c2ccccc12)Nc1cc(C(F)(F)F)ccc1Cl	nt	i	i	i	i	nt
COc1ccc(-n2c(CN3CCN(c4ccccc4OC)CC3)nc3ccc([N+](=O)[O-])cc3c2=O)c(OC)c1	nt	?	i	45µM	?	i
c1ccc(CSc2nnc(-c3ccccc3)c(-c3ccccc3)n2)cc1	nt	i	i	nt	nt	nt
Cc1cc(C)c(NC(=O)COc2nncc3ccccc23)c(C)c1	i	i	i	i	i	i
O=C(c1ccc(COc2ccc3c(c2)CCC3)o1)N1CCN(c2ccccc2)CC1	nt	?	i	nt	nt	nt
CCc1cccc(NC(=O)Cn2nc(-c3ccc(OC)cc3)ccc2=O)c1	nt	i	i	i	i	nt
CCN1CCN(S(=O)(=O)c2ccc(OC)cc2)CC1	nt	i	i	i	i	i
C=C(C)C(=O)OCCCCCCOc1ccc(C(=O)O)cc1	i	11µM	?	i[12.7 µM]	?	i
COc1ccc(S(=O)(=O)N2N=C(c3cccc(NS(C)(=O)=O)c3)CC2c2ccco2)cc1 (centres undefined)	nt	i	i	45µM	i	i
Cc1ccc(CN2CCN(/N=C/c3cc([N+](=O)[O-])ccc3Cl)CC2)cc1	nt	35µM	?	?	32µM	i
Cc1c([N+](=O)[O-])cc(C(=O)Oc2ccc(Br)cc2C(=S)N2CCCCC2)cc1[N+](=O)[O-]	nt	?	i	8.9µM	?	i
Cc1ccc(CNS(=O)(=O)c2ccc(C(F)(F)F)cc2)n1C	i	i	i	45µM	?	i
CN(C)CCCNC(=O)C(=O)NCC1OCCN1S(=O)(=O)c1cccs1 (centres undefined)	nt	i	i	nt	i	79µM
O=[N+]([O-])c1ccc(C2=NN(CCO)C(=Nc3ccc(OC(F)(F)F)cc3)SC2)cc1	i	?	?	15.8µM	?	i
CCOc1cc(/C=N/N=C/c2ccc(O)c(OCC)c2)ccc1O	nt	i	i	i	i	i
CCOc1cc(C2NC(=O)N(C)C(C)=C2[N+](=O)[O-])ccc1OC(C)=O (centres undefined)	?	i	i	i	i	i
CC1=C(C#N)c2nc(N)c(C#N)c(C)c2/C1=C\c1ccc(-c2ccccc2C(=O)O)o1	16µM	35µM	45µM	7.9µM	13µM	?
CCN(C(=O)c1nn(C)c2c1CSc1ccccc1-2)c1cccc(C)c1	nt	i	i	i	i	nt
O=C(Cc1ccc2c(c1)CCCC2)Nc1ccc2ccccc2c1	i	i	?	7.1µM	i	i
SMILES	L3MBTL1 inh	JMJD2A Tudor	HP1b binding inh	G9a inh	BAZ2B inh	Sfp inh
CCOc1cc(C2CC(=O)NC3=C2C(=O)C(C(=O)OC)C(C)C3)cc(Br)c1O (centres undefined)	i	i	i	44.7µM	i	50.1µM
CN1CCN(c2ccc(NC(=O)c3ccc(-c4ccc(Cl)cc4)o3)cc2)CC1	nt	?	i	nt	8.9µM	i
O=C(CCc1nc2cccnc2n1Cc1ccccc1)NCc1cccc(Cl)c1	nt	i	i	i	i	nt
COC(=O)c1sc(NC(=S)NC(=O)c2cc(OC)c(OC)c(OC)c2)nc1C	i	i	i	70.8µM	i	i
CCOc1ccccc1C(=O)N1CC(=O)Nc2ccc(Cl)cc2C1c1ccccc1 (centres undefined)	nt	i	i	?	?	nt
Cc1ccc(-n2c(C)cc(/C=N/NC(N)=S)c2C)cc1	i	?	i	?	?	i
O=Nc1c(-c2cccc([N+](=O)[O-])c2)nc2ncccn12	i	nt	nt	nt	i	15.8µM
CCN(C(=O)C(C)N1C(=O)/C(=C/c2cccs2)SC1=S)C1CCS(=O)(=O)C1 (centres undefined)	nt	i	i	45µM	?	i
CC(C)(C)c1ccc(O)c(N=Cc2cc3c(cc2[N+](=O)[O-])OCO3)c1	i[2.29 µM]	?	?	i[0.501 µM]	50µM	i
O=C(/C(=N/N=C/c1ccc(O)c(O)c1)c1ccccc1)c1ccccc1	?	25.1µM	?	31.6µM	39.8µM	i
Cc1cc(C)c(OCC(=O)Nc2ccc(S(=O)(=O)N3CCCC3)cc2)c(C)c1	i	i	i	50µM	i	nt
O=C(O)c1ccc(CSc2nc(-c3ccc(Cl)cc3)cc(C(F)(F)F)n2)cc1	i	?	i	i	?	50.1µM
Cc1ccccc1OCCNc1cc(N2CCN(CCO)CC2)ccc1[N+](=O)[O-]	i	?	?	?	31.6µM	i
COc1ccccc1-c1nc2c(c(SCC(=O)Nc3ccc(C)c(C)c3)n1)Cc1c(CO)cnc(C)c1O2	nt	i	i	?	i	nt
N#Cc1c(-c2ccccc2)nc(-c2ccncc2)[nH]c1=O	i	i	i	i	i	i
COc1ccc(O[C@H]2C=C[C@@H](c3ccccc3)O[C@@H]2CO/N=C(\C)CCN2CCCCc3nc(C)c(C)cc32)cc1	i	nt	nt	40µM	?	i
CCOC(=O)CCS(=O)(=O)c1nc(-c2ccccc2)cc(C(F)(F)F)n1	i[11.4 µM]	i	i	2.82µM	i	10µM
Cc1c(C(=O)NC(=S)NCc2cccnc2)cccc1[N+](=O)[O-]	nt	i	i	nt	i	i
O=C(NCCNC(=O)c1cccnc1)c1ccc(Br)cc1	nt	i	i	i	i	i
COc1ccc(OCC(=O)NNC(=S)NC(=O)C2CC2)cc1	nt	i	i	20µM	i	i
COc1cccc(NC(=O)CSc2ncc(S(=O)(=O)c3ccc(C)c(C)c3)c(=O)[nH]2)c1	nt	i	i	i	i	nt
COc1cc(Br)cc(CN2CCN(c3ncccn3)CC2)c1O	i	i	i	?	i	i
CC1CCN(C(c2ccc(N(C)C)cc2)c2nnnn2Cc2ccc(F)cc2)CC1 (centres undefined)	i	?	?	i[0.501 µM]	12.6µM	i
CCOc1cc(/C=C2/C(=O)ON=C2C)ccc1OCc1ccccc1	?	i	i	nt	i	i
COc1ccccc1NC(=O)c1sc2nc(-c3cc4cc(Cl)ccc4oc3=O)[nH]c(=O)c2c1C	nt	i	i	i	i	nt
Cc1nnc(SCC(=O)N(C)C2CCS(=O)(=O)C2)n1Cc1ccccc1 (centres undefined)	i	i	i	?	i	i
COc1ccc(C=NNC(=O)CCCCC(=O)NN=Cc2ccc(OC)cc2)cc1	nt	i	i	nt	nt	nt
CCOc1ccccc1NC(=O)C(Cc1ccccc1)NS(=O)(=O)c1ccc2c(c1)oc(=O)n2C (centres undefined)	nt	i	i	i	i	nt
CS(=O)(=O)N(Cc1ccccc1)c1ccc(C(=O)NCCSCc2ccco2)cc1	?	?	i	i	?	28.2µM
COc1ccc(NC(=O)Cn2c(=O)oc3cc(S(=O)(=O)NC4CCCC4)ccc32)cc1OC	nt	i	i	i	i	nt

Screening data deposited in PubChem by National Center for Advancing Translational Sciences (NCATS).
